Among all 17,000 compounds or so, about 35 (0.2%) were called active.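 Rule for the calls: active = compounds whose four printed spots each show fluorescence over background unusually high for their array block, chance value under 7%; inactive = the rest.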 The entries come from a sample that favours actives as a whole.

The target of this assay is Signal transducer and activator of transcription 3 (Homo sapiens) (UniProt P40763). Description: STAT3 binders, primary screen, biochemical, small molecule microarray, single point, set 2 (AID 624138). The conditions noted are these: His-STAT3 binding, anti-His fluorescence.
Sequence of Signal transducer and activator of transcription 3 (Homo sapiens) (P40763 whole entry, looked up): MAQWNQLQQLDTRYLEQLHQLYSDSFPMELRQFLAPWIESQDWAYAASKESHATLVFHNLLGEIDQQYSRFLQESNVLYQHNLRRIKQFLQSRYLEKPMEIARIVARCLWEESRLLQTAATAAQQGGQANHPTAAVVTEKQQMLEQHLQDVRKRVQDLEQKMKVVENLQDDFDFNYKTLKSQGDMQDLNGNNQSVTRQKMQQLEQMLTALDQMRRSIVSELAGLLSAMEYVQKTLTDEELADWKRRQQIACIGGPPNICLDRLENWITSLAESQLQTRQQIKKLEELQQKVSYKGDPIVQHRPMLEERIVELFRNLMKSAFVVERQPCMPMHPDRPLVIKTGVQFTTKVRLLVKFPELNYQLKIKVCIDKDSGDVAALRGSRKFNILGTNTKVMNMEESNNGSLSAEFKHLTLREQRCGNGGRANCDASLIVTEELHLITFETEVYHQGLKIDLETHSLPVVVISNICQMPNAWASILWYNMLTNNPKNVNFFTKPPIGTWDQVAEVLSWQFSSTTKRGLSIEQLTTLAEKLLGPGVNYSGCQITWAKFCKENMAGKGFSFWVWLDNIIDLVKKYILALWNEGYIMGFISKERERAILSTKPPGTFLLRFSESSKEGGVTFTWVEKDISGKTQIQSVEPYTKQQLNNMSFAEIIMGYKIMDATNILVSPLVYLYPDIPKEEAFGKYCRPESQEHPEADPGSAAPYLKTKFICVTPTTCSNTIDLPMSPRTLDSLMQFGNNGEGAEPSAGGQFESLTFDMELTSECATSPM
Regarding `c1cncc(CNCCc2c[nH]c3ccccc23)c1`, the call was active.

Regarding `CC(=O)c1c(O)c(C)c(O)c(Cc2c(O)c3c(c(C(=O)/C=C/c4ccccc4)c2O)OC(C)(C)C=C3)c1O`, the molecule was called inactive.

Turning to `COc1ccc2[nH]cc(CCNCc3ccc(Br)cc3)c2c1`, the molecule was classed as inactive.

Turning to `C[C@H]1CCC/C=C/C2C[C@H](O)C[C@H]2[C@H](O)/C=C\C(=O)O1` (stereo not given in full), the molecule was called inactive.

Regarding `Cc1ccc(OC(=O)N(C)C[C@@H]2OCc3cnnn3CCCC(=O)N([C@H](C)CO)C[C@@H]2C)cc1`, the molecule was classed as inactive.
